The nature of experiment [1]: antimalarial activity against Dd2 strain (AID 2302;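 active = growth inhibition above 50% at the single 2 µM test dose, taken to imply half-maximal potency below 2 µM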;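 note: 0% = DMSO untreated growth and 100% = chloroquine plus artemisinin killed control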). As to conditions: P. falciparum Dd2 in RBCs, LDH growth readout, 72 h; at 2 µM; hits give high values.
A short description of experiment [2]: HepG2 cytotoxicity, primary screen, cytotoxicity control for P. falciparum antimalarial project, cell-based, ATP luminescence (AID 2303;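 active = inhibition above 50%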;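 note: 0% = DMSO wells and 100% = digitonin-killed cells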). As to conditions: HepG2 viability, 24-48 h, at 10 µM, hits give high values.
The target in experiment [3] is L-lactate dehydrogenase (Plasmodium falciparum (isolate CDC / Honduras)) (UniProt Q27743). As to the kind of experiment: PfLDH activity inhibition – cell lysate, 3D7 strain, counter-screen for P. falciparum growth inhibition project (AID 2304).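 Note: 0% = vehicle and 100% = reference inhibitor.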 As to conditions: P. falciparum 3D7 crude extract, LDH APAD/NBT absorbance; at 2 µM; hits give high values. (The purpose of a counterscreen is to sort out artefacts and off-target activity.)
Sequence of L-lactate dehydrogenase (Plasmodium falciparum (isolate CDC / Honduras)) (Q27743 whole entry, looked up): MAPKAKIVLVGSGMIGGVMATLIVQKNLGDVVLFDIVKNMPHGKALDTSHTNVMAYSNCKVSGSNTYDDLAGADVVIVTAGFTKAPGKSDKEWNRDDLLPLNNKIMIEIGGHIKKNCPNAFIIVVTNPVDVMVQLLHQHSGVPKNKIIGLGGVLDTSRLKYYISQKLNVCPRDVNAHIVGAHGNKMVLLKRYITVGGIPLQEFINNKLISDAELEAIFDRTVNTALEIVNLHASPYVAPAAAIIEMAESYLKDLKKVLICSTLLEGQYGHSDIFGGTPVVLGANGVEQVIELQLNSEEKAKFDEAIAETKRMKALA

Experiment [4] can be described thus: inhibition of 3D7 malaria parasite growth – strain 3D7 (AID 2306).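 Note: 0% = DMSO wells and 100% = chloroquine plus artemisinin control wells.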 As to conditions: P. falciparum 3D7 erythrocytic growth, LDH absorbance, 72 h; at 2 µM; hits give high values.
Experiment [5] deals with Calcium-dependent protein kinase 1 (Plasmodium falciparum (isolate 3D7)) (UniProt P62344). The experiment is described as follows: PfCDPK1 kinase inhibitors, biochemical, TCAMS library (AID 1159585; cut-off not given, nearly all actives have IC50 up to about 0.98 µM;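 note: inhibitors leave more ATP so luminescence rises with inhibition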). As to conditions: recombinant PfCDPK1, Kinase-Glo ATP depletion luminescence. A general note: Kinase-Glo measures the ATP left after a reaction by luminescence.
Sequence of Calcium-dependent protein kinase 1 (Plasmodium falciparum (isolate 3D7)) (P62344 whole entry, looked up): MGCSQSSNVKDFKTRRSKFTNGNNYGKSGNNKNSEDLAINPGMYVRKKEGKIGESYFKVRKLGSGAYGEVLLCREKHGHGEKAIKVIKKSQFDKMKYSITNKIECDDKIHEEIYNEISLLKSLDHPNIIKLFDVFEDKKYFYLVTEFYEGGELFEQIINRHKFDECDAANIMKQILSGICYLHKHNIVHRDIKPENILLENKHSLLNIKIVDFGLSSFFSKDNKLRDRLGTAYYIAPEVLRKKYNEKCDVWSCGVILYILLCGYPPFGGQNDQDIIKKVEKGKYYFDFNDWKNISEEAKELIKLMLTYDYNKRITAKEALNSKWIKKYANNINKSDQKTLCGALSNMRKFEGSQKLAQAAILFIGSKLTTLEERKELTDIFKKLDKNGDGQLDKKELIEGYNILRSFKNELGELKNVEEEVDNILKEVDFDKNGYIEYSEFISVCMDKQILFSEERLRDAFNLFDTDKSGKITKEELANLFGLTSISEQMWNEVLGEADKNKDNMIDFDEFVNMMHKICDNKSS
Experiment [6] deals with Plasmodium falciparum protein kinase 6 (PK6, PF3D7_1337100) (UniProt Q8IDW1). The experiment is described as follows: PfPK6 kinase inhibitors, biochemical, TCAMS library (AID 1159586). As to conditions: recombinant PfPK6, Kinase-Glo ATP depletion luminescence.
Sequence of Plasmodium falciparum protein kinase 6 (PK6, PF3D7_1337100) (Q8IDW1 1-305): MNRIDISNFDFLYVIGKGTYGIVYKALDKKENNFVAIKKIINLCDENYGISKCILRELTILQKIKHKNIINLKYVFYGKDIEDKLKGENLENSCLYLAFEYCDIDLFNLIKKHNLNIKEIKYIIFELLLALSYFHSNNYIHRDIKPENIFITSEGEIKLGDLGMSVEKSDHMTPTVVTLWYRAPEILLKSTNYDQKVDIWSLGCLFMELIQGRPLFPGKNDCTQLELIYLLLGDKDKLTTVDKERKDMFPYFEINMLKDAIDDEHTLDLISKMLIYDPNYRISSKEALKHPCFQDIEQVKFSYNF
In experiment [7] the target is Protein kinase 7 (PK7), Plasmodium falciparum 3D7 (PF3D7_0213400) (UniProt Q7YTF7). The experiment is described as follows: inhibition of Plasmodium PK7 catalytic activity – biochemical, TCAMS antimalarial set, Kinase-Glo luminescence (AID 1159587). As to conditions: recombinant PfPK7, Kinase-Glo ATP depletion luminescence.
Sequence of Protein kinase 7 (PK7), Plasmodium falciparum 3D7 (PF3D7_0213400) (Q7YTF7 1-343): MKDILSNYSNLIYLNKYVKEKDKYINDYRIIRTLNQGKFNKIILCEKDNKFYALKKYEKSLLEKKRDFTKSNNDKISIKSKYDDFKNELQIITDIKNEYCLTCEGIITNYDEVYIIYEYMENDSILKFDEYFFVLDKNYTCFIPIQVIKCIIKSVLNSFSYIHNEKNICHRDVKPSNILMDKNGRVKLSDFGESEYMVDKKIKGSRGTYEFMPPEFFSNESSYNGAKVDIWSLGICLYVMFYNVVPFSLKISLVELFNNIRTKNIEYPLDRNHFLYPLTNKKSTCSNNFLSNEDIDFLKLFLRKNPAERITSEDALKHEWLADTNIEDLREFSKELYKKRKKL
For experiment [8], the target named is Calcium-dependent protein kinase 4 (Plasmodium falciparum (isolate 3D7)) (UniProt Q8IBS5). The experiment is described as follows: PfCDPK4 kinase inhibitors, biochemical, TCAMS library (AID 1159588; cut-off not given, nearly all actives have IC50 up to about 0.91 µM). As to conditions: recombinant PfCDPK4, Kinase-Glo ATP depletion luminescence.
Sequence of Calcium-dependent protein kinase 4 (Plasmodium falciparum (isolate 3D7)) (Q8IBS5 whole entry, looked up): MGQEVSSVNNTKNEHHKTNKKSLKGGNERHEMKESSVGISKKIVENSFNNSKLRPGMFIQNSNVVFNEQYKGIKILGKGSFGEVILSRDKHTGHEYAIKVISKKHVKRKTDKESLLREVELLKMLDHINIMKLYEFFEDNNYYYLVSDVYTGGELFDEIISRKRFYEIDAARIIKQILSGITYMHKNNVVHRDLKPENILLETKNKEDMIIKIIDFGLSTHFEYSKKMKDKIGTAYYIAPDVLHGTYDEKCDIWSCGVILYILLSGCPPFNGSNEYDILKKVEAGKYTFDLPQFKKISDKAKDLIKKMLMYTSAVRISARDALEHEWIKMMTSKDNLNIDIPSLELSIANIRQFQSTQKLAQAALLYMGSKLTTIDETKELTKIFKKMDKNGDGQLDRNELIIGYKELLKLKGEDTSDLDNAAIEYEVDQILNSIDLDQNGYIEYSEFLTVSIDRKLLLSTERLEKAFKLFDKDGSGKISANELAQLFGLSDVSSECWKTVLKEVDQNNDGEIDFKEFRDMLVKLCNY

Molecules are shown by their SMILES. A number with no mark means an inactive call. For some of these results: Potency and affinity values are given separately. The source made the active and inactive calls. Unless noted, the rule behind the calls is not given here.

With `O=C(Nc1ccccc1)c1nn(CCCN2CCC(N3CCCC3)CC2)cc1-c1ccc(Cl)c(Cl)c1`, the growth inhibition was 98% (active) in experiment [1] and 103% (active) in experiment [4]. Besides, the figures for the inhibition in experiment [2] and in experiment [3] were 31% and -2%, respectively. Besides, the outcome in experiment [5], in experiment [6], in experiment [7] and in experiment [8] was inactive.
For `NC1=NC(CCc2ccccc2)N(c2ccc(Cl)cc2)C(N)=N1` (stereo not given), the growth inhibition was 20% in experiment [1] and 94% (active) in experiment [4]. Besides, the inhibition – broadly, the change of the read-out against control, counted positive when it falls – is 2% in experiment [2] and -5% in experiment [3]. Further, the outcome in experiment [5], in experiment [6], in experiment [7] and in experiment [8] was inactive.
For the molecule `O=C1CCCN1CCCNCc1cccc(-c2ccc(-c3nc4ccccc4[nH]3)s2)c1`, the growth inhibition in experiment [1] was 0%; in experiment [4], 97% (active). In addition, the inhibition in experiment [2] was -6%; in experiment [3] it was -3%. Further, the result in experiment [5], in experiment [6], in experiment [7] and in experiment [8] was inactive.
In the case of `CN1CCN(Cc2ccc(-c3ccc4ncnc(Nc5ccc(OCc6ccccc6)cc5)c4c3)o2)CC1`, the results for the growth inhibition in experiment [1] and in experiment [4] were 90% (active) and 97% (active), respectively. For the same molecule, the values for the inhibition in experiment [2] and in experiment [3] were 9% and 2%, respectively. For the same molecule, the outcome in experiment [5], in experiment [6], in experiment [7] and in experiment [8] was inactive.
Regarding `O=C(Nc1ccc(-c2nc3ccccc3[nH]2)cc1)c1cnc(Cl)c(Cl)c1`, the growth inhibition in experiment [1] was 95% (active); in experiment [4] it was 102% (active). In addition, the inhibition was 11% in experiment [2] and 0% in experiment [3]. Besides, the outcome in experiment [5], in experiment [6], in experiment [7] and in experiment [8] was inactive.
As for `CC[C@H](C)CNCc1ccc(OCc2cccc(COc3ccc(CNC[C@@H](C)CC)cc3I)c2)c(I)c1`, the growth inhibition is 60% (active) in experiment [1] and 99% (active) in experiment [4]. The results for the inhibition in experiment [2] and in experiment [3] were 99% (active) and 7%, respectively. Also, the result in experiment [5], in experiment [6], in experiment [7] and in experiment [8] was inactive.
On to `CCOc1cc2c(cc1OCC)C(c1ccc(O)c(Cl)c1)NCC2` (stereo not given), for which the growth inhibition in experiment [1] and in experiment [4] was 98% (active) throughout. Also, the inhibition was 6% in experiment [2] and 4% in experiment [3]. Also, the outcome in experiment [5], in experiment [6], in experiment [7] and in experiment [8] was inactive.
Turning to `CCOc1cc(C)ccc1N(C1CCN(CCCCNC(=O)c2ccc(-c3ccc(C(F)(F)F)cc3)cc2)CC1)S(=O)(=O)c1ccccc1`, the growth inhibition in experiment [1] was 85% (active); in experiment [4], 88% (active). Also, the results for the inhibition in experiment [2] and in experiment [3] were 14% and -4%, respectively. For the same molecule, the outcome in experiment [5], in experiment [6], in experiment [7] and in experiment [8] was inactive.
With `COc1ccc(C2CC(=O)C3=C(C2)NC(C)=C(C(=O)OC(C)C)C3c2ccc(O)cc2)cc1OC` (stereo not given), the growth inhibition in experiment [1] is 98% (active); in experiment [4] it was 99% (active). For the same molecule, the inhibition in experiment [2] was -1%; in experiment [3], -3%. The outcome in experiment [5], in experiment [6], in experiment [7] and in experiment [8] was inactive.
For `N#Cc1ccc2c(c1)CCN(CCC1CCC(NC(=O)c3cc4ccc(Cl)cc4[nH]3)CC1)C2` (stereo not given), the growth inhibition in experiment [1] was -2%; in experiment [4], 103% (active). Moreover, the inhibition in experiment [2] was 5%; in experiment [3], -3%. Also, the result in experiment [5], in experiment [6], in experiment [7] and in experiment [8] was inactive.
Take `N#Cc1ccccc1Sc1ccccc1C(=O)Nc1ccc2ccccc2n1`: the growth inhibition in experiment [1] is 85% (active); in experiment [4] it was 92% (active). Also, the inhibition is -3% in experiment [2] and 0% in experiment [3]. Besides, the result in experiment [5], in experiment [6], in experiment [7] and in experiment [8] was inactive.
As to `O=C(c1ccc(-c2ccc(-c3nc4ccc(F)cc4[nH]3)cc2)cc1)N1CCCCC1CN1CCC(O)C1` (stereo not given), the growth inhibition is 100% (active) in experiment [1] and 90% (active) in experiment [4]. Moreover, the values for the inhibition in experiment [2] and in experiment [3] were 24% and -1%, respectively. Further, the result in experiment [5], in experiment [6], in experiment [7] and in experiment [8] was inactive.
With `CC[C@H](C)CNC(=O)c1cncc(-c2cccc(CNC3Cc4ccccc4C3)c2)c1`, the growth inhibition in experiment [1] is 76% (active); in experiment [4], 101% (active). The inhibition is 5% in experiment [2] and 0% in experiment [3]. In addition, the result in experiment [5], in experiment [6], in experiment [7] and in experiment [8] was inactive.
As to `O=C(Nc1ccc2nc(-c3ccccc3)[nH]c2c1)c1cc(-c2ccc3c(c2)OCCO3)n[nH]1`, the growth inhibition in experiment [1] was 75% (active); in experiment [4], 100% (active). In addition, the inhibition in experiment [2] is 58% (active); in experiment [3], -2%. For the same molecule, the result in experiment [5], in experiment [6], in experiment [7] and in experiment [8] was inactive.
For the molecule `CCN(CC)CC(O)c1cc(-c2ccc(C)cc2)nc2c(C)cc(C)cc12` (stereo not given), the growth inhibition in experiment [1] was 99% (active); in experiment [4], 100% (active). For the same molecule, the inhibition in experiment [2] is 3%; in experiment [3] it was 1%. The result in experiment [5], in experiment [6], in experiment [7] and in experiment [8] was inactive.
Turning to `CCOc1cc(C(=O)N[C@@H](Cc2ccccc2)[C@H](O)CNCc2cc(OC)cc(OC)c2)cc(N2CCCCS2(=O)=O)c1`, the growth inhibition in experiment [1] is 98% (active); in experiment [4] it was 100% (active). Further, the values for the inhibition in experiment [2] and in experiment [3] were -2% and 5%, respectively. The result in experiment [5], in experiment [6], in experiment [7] and in experiment [8] was inactive.
Take `c1cncc(Oc2ccc(Nc3ccnc4cc(-c5cccc(CN6CCCCC6)c5)ccc34)cc2)c1`: the growth inhibition was 100% (active) in experiment [1] and 101% (active) in experiment [4]. Moreover, the values for the inhibition in experiment [2] and in experiment [3] were 33% and 4%, respectively. Moreover, the result in experiment [5], in experiment [6], in experiment [7] and in experiment [8] was inactive.
As to `CCn1c(-c2nonc2N)nc2cnc(Oc3cccc(NC(=O)c4ccc(OCCN(C(C)C)C(C)C)cc4)c3)cc21`, the growth inhibition in experiment [1] was 10%; in experiment [4] it was 97% (active). The inhibition in experiment [2] is 63% (active); in experiment [3], -6%. Also, the result in experiment [5], in experiment [6], in experiment [7] and in experiment [8] was inactive.
On to `Cc1cccc(NC(=O)c2ccc(C(=O)NC3CCN(CC4CCCCC4)CC3)cc2)c1`, for which the growth inhibition is 18% in experiment [1] and 95% (active) in experiment [4]. For the same molecule, the inhibition was 14% in experiment [2] and -1% in experiment [3]. For the same molecule, the result in experiment [5], in experiment [6], in experiment [7] and in experiment [8] was inactive.
Turning to `Cc1nc(-c2ccc(-c3ccc(C(=O)Nc4ccc(-n5ccnc5)c(N5CCN(C)CC5)c4)cc3)c(C)c2)no1`, the growth inhibition in experiment [1] and in experiment [4] was 100% (active) throughout. The inhibition is 34% in experiment [2] and 2% in experiment [3]. Also, the result in experiment [5], in experiment [6], in experiment [7] and in experiment [8] was inactive.
